Screening data deposited in PubChem by The Scripps Research Institute Molecular Screening Center.
GalR3 antag = blocks the human galanin receptor 3; AID 651719; HEK293 GalR3-CNG cAMP membrane potential fluorescence; galR3 body fused to GalR1 C-terminus; inhibition, % at 3 µM; O60755; 0.44% of 360,000 active;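 active = inhibition above the screen-wide average plus 3 SD, cut at about 13% in these data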;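 also: forskolin and galanin both at EC90 stimulate the cells; cAMP rise reported by CNG channel membrane potential dye signal; 0% = forskolin plus galanin with DMSO and 100% = forskolin alone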
Target sequence (O60755 1-299 limits assumed): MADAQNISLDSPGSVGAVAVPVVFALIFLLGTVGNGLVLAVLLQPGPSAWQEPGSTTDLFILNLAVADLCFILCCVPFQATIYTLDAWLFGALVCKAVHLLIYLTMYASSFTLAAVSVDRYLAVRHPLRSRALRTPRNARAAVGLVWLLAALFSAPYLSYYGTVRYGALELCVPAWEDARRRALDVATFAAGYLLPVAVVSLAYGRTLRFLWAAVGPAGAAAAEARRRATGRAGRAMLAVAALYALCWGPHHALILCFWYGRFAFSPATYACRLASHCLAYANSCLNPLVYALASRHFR
NCOA1 inh = inhibits human SRC1 coactivator. Q15788. 0.12% of 360,000 active. HEK293 GAL4-SRC1 luciferase reporter, luminescence. AID 588354. inhibition, % at 3.6 µM;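 active = inhibition above the campaign mean plus 3 SD, with each screening campaign given its own cutoff, cut at about 60% in these data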;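 also: 0% = DMSO treated cells and 100% = gossypol at 36 µM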
NCOA2 inhibitor = human SRC2 (NCOA2) inhibition | AID 651957 | inhibition, % at 9 µM | 0.17% of 370,000 active | Q15596 | HEK293 GAL4-SRC2 luciferase reporter, luminescence;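 active = inhibition above the mean inhibition of all tested compounds plus 3 SD, set per campaign, cut at about 52% in these data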;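 also: 0% = DMSO treated cells and 100% = cells given Gossypol at 36 µM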
COUP-TFII inh = NR2F2 (human) inhibition, primary screen; HEK293T NGFI-A luciferase reporter, luminescence; inhibition, % at 8.6 µM; AID 686940; 0.7% of 370,000 active;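 active = inhibition above a per-plate cutoff, mean inhibition of test wells between control levels plus 3 SD, cut at about 38% in these data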;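 also: cells cotransfected with COUP-TFII expression vector driving the NGFI-A reporter; 0% = median of COUP-TF2 test wells and 100% = reporter-only cells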
Target sequence (P24468 whole entry, looked up): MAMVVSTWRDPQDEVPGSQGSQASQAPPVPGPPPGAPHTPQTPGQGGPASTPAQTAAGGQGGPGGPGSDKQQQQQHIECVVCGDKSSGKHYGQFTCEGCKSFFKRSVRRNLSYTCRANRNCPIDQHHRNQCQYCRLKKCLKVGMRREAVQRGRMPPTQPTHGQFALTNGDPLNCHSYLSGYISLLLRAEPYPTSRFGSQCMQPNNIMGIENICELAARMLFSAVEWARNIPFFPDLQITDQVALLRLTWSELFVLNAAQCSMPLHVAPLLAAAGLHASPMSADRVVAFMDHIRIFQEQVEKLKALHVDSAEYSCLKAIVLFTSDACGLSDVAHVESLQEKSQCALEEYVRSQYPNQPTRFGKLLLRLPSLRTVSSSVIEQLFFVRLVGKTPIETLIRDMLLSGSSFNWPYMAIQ
LRH-1 inv ag = inverse agonists of human LRH-1 (NR5A2) | O00482 | HEK293T StAR-luciferase reporter, LRH-1 transfected, 24 h | inhibition, % at 3.6 µM | 0.13% of 360,000 active;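 active = inhibition above the mean inhibition of all tested compounds plus 3 SD, cut at about 73% in these data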;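 also: 0% = DMSO wells and 100% = reporter-only cells lacking LRH-1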
NCOA3 inh = inhibits human SRC3 coactivator. AID 588352. inhibition, % at 3.6 µM. 0.17% of 360,000 active. HEK293 GAL4-SRC3 luciferase reporter, luminescence. Q9Y6Q9;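 active = inhibition above a per-campaign cutoff, the mean of all compounds plus 3 SD, cut at about 60% in these data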;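 also: 0% = DMSO-treated cells and 100% = gossypol-treated cells at 36 µM; higher means less SRC3-driven luciferase light from the GAL4 reporter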
GalR3 antag conf = confirmation of human galanin receptor 3 antagonists. HEK293 GalR3 CNG cAMP biosensor, membrane potential fluorescence; galR3 fused to GalR1 carboxy tail; challenged with forskolin and galanin at EC90. shares compounds with GalR3 antag. inhibition, % at 3 µM. 59% of 1,600 active;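 active = inhibition above the primary screen's cutoff, the mean inhibition of all screened compounds plus 3 SD, cut at about 13% in these data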;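 also: 0% = forskolin plus galanin and 100% = forskolin alone with DMSO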
HEK-CNG parental = acts as nonspecific agonist in parental HEK-CNG cells. shares compounds with GalR3 antag. HEK293-CNG parental cells, cAMP membrane potential fluorescence; normalised: DMSO wells 0%, forskolin wells 100%. activation, % at 3 µM. 10% of 1,600 active; in the data active = activation above about 1.3%
Starred values were filed as active, the others as inactive; · = no result shown. This is a sample that favours compounds with a hit; in the whole collection about 1.1% have one here.

SMILES | GalR3 antag | NCOA1 inh | NCOA2 inhibitor | COUP-TFII inh | LRH-1 inv ag | NCOA3 inh | GalR3 antag conf | HEK-CNG parental
COc1ccc(CNC(=O)[C@@H](C)NC(=O)[C@@H]2Cc3ccccc3CN2)cc1 | 20* | 3 | -5 | -6 | 13 | 11 | -2 | 0
CC1CC(C)CN(C(=O)CSCC(=O)O)C1 (stereo unspecified) | 13* | 6 | -1 | -8 | -4 | 5 | -2 | 0
CCN(CC(=O)NCc1ccc(Cl)cc1)C(=O)Cc1ccc(OC)cc1 | -4 | -12 | -2 | 5 | -5 | 10 | · | ·
CC1Cc2ccccc2N1C(=O)Cn1cc(C(F)(F)F)ccc1=O (stereo unspecified) | 2 | 4 | 1 | 10 | -5 | 3 | · | ·
CC(Sc1nc(N)c2c3c(sc2n1)CSC(C)(C)C3)C(=O)Nc1ccccc1 (stereo unspecified) | 54* | 6 | 12 | 22 | 6 | 16 | 45* | 0
COC[C@H]1CCCN1c1ccc2c(c1)OCCCN(C1CC1)S2(=O)=O | · | · | 21 | 7 | · | · | · | ·
COc1cccc(Nc2nc(C(N)C3CCCCC3)cs2)n1 (stereo unspecified) | 0 | 8 | -4 | -71 | -14 | 9 | · | ·
O=C(Nc1ccc(Cl)cc1)c1cccc(N2C(=O)C3C4CCC(C4)C3C2=O)c1 (stereo unspecified) | 92* | -15 | -14 | 8 | -26 | 12 | -1 | 0
Cc1ccc(CN2CCCCC(NC(=O)c3ccc(F)cc3)C2=O)cc1 (stereo unspecified) | · | · | -2 | -1 | · | · | · | ·
C#CC(C)OC(=O)C(C)NC(=O)c1ccccc1 (stereo unspecified) | · | 3 | -1 | -3 | 11 | 2 | 14* | 0
CCOC(=O)C1(CCOc2ccccc2)CCN(Cc2ccc(OC)c(O)c2)CC1 | 4 | -16 | -12 | -2 | 10 | 4 | · | ·
CCOC(=O)C1CCN(C2CCN(Cc3nc(-c4ccccc4)no3)CC2)CC1 | 13* | 5 | 22 | 23 | 4 | 14 | 0 | 0
COc1ccc(OCc2cccc(C(=O)Nc3ccc(CN4CCCCC4)cc3)c2)cc1 | 13* | -163 | -82 | -41 | -201 | -87 | 35* | 2.0*
CN(CCCNC(=O)c1cn(C)c2ccc(S(=O)(=O)N(C)C)cc2c1=O)c1ccccc1 | 20* | -5 | 1 | 1 | 3 | 5 | 6 | 1
COC(=O)c1cc2c(c3c4cc(C)ccc4n(S(=O)(=O)c4ccc(C)cc4)c13)C(=O)N(Cc1ccccc1OC)C2 | -6 | · | -2 | 10 | · | · | · | ·
Cc1cc(C)cc(C(=O)OCCCN(C)C2CN(Cc3cn(Cc4ccc([N+](=O)[O-])cc4)nn3)S(=O)(=O)C2)c1 (stereo unspecified) | · | · | -31 | 31 | · | · | · | ·
CCN(C(=O)COC(=O)Cc1c[nH]c2ccccc12)C1CCS(=O)(=O)C1 (stereo unspecified) | -2 | 2 | 16 | -12 | 27 | -21 | · | ·
Cc1nc2sc(C(=O)c3ccccc3)c(N)c2c(C)c1C | 13* | -14 | 1 | -14 | -4 | -17 | 2 | 0
CCc1cccc(NC(=O)CN(C)S(=O)(=O)c2cccs2)c1 | 14* | -22 | 10 | -24 | -10 | -15 | 12 | 0
CC(C)(CNC(=O)/C=C/c1ccc(F)cc1)CNC(=O)/C=C/c1ccc(F)cc1 | 31* | -51 | -17 | -47 | -70 | -28 | 15* | 0
CCCNC(=O)C12CCC(C)(c3nc4cc(C)c(C)cc4nc31)C2(C)C (stereo unspecified) | 16* | -7 | 4 | 16 | 10 | 16 | 4 | 0
O=C(CNC(=O)c1ccc(F)cc1)Nc1ccccc1C(F)(F)F | 14* | -17 | -1 | -16 | -1 | -3 | -3 | 0
CCCC(=O)OCCNc1cc(Sc2nc3ccccc3[nH]2)c2nonc2c1[N+](=O)[O-] | 26* | 0 | -7 | 15 | 5 | 13 | 35* | 0
COc1ccc(/C=N/OCC(=O)Nc2cc(C)on2)cc1OC | 6 | -2 | 4 | 2 | -10 | 16 | · | ·
COc1ccc(CC(=O)Nc2cccc(S(=O)(=O)N3CCCCCC3)c2)cc1OC | 104* | 27 | 23 | 79* | 51 | 29 | 99* | -1
SMILES | GalR3 antag | NCOA1 inh | NCOA2 inhibitor | COUP-TFII inh | LRH-1 inv ag | NCOA3 inh | GalR3 antag conf | HEK-CNG parental
COc1ccc(OC)c(C(=O)NC(CC(N)=O)c2ccc(N3CCN(c4ccc(F)cc4)CC3)c([N+](=O)[O-])c2)c1 (stereo unspecified) | -6 | -1 | -28 | 8 | 20 | 6 | · | ·
O=C(OCc1cn(Cc2ccc(F)c(F)c2)nn1)N1CCOCC1 | · | · | 0 | 8 | · | · | · | ·
Cc1cc(F)ccc1N1CCC(N2CCN(CCC(C)C)C(CCO)C2)CC1 (stereo unspecified) | -3 | 2 | 28 | 13 | 12 | 21 | · | ·
S=c1nc(Cc2ccccc2)[nH]c2ccccc12 | 3 | 6 | 9 | -8 | -13 | 22 | · | ·
O=C(Nc1nc2ncccn2c1-c1ccc(F)cc1)C1CC1 | · | · | 1 | -4 | · | · | · | ·
Cc1ccc(-n2c(O)c(C=Nc3cc(C)on3)c3ccccc3c2=O)c(C)c1 | -2 | 54 | 3 | -1 | 22 | 67* | · | ·
N#Cc1cccnc1N1CCN(C(=O)c2cccc3c2C(=O)c2ccc(Cl)cc2S3(=O)=O)CC1 | 23* | -11 | -19 | -12 | 4 | -1 | 30* | 0
CSc1ccc(C#N)cc1NC(=O)c1ccccc1C | 15* | -8 | -35 | -22 | 15 | -11 | 13* | 0
Cc1ccc(/C=C/C(=O)Nc2ccccc2C(N)=O)cc1 | · | -88 | -37 | -47 | -115 | -70 | 4 | 0
Cc1ccc(CNC(=O)c2ccc(CNc3c(N4CCCC4)c(=O)c3=O)cc2)cc1 | 13* | 7 | 24 | -3 | -6 | 14 | 7 | -1
O=C(c1ccccc1)c1ccc(N2CCN(C(=O)c3ccc(F)cc3F)CC2)c(F)c1 | -5 | 8 | 16 | 22 | -17 | -3 | · | ·
Cc1cc(=O)[nH]c2ccc(S(=O)(=O)NCc3ccccc3)cc12 | 57* | -25 | -10 | -8 | 12 | -17 | 27* | 0
CCOC(=O)CCc1cccc2c1CCC2=O | · | -21 | 2 | -4 | 3 | -1 | 4 | 1
Cc1cc(C)c2oc(C(=O)N(Cc3ccccc3)C3CCS(=O)(=O)C3)cc(=O)c2c1 (stereo unspecified) | 4 | 14 | 1 | 1 | -3 | 17 | · | ·
